From PubChem BioAssay (NCI)
Compounds without any hit were thinned out: in the full panel of roughly 79,000, 15% have a hit. Rule as the data show it: active = growth inhibition above about 70%; inactive = the rest.

What was measured:
[1] = NCI Yeast Anticancer Drug Screen. Data for the rad50 strain (AID 155);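 also: 0% = growth of vehicle-only cultures of the same strain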; conditions: S. cerevisiae rad50 strain growth inhibition; at 50.0 µM; stronger effect = higher value
Summary of the method: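 Readout: growth inhibition relative to vehicle-treated cultures. Compound exposure was carried out in a genetically defined yeast strain deficient in DNA damage repair.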

[2] = NCI Yeast Anticancer Drug Screen. Data for the mec2-1 strain (AID 157); conditions: S. cerevisiae mec2-1 strain, at 50.0 µM, stronger effect = higher value
Summary of the method: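 Using mec2-1 yeast: add compound, measure growth, express inhibition versus vehicle-treated cultures.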

[3] = NCI Yeast Anticancer Drug Screen. Data for the sgs1 mgt1 strain (AID 161);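 also: 0% = growth of cultures given vehicle only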; conditions: S. cerevisiae sgs1 mgt1 strain, at 50.0 µM, stronger effect = higher value
Summary of the method: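 Yeast cells carrying a defined DNA-repair defect were exposed to test compounds. Growth inhibition was measured relative to vehicle-treated controls.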

[4] = NCI Yeast Anticancer Drug Screen. Data for the cln2 rad14 strain (AID 165);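 also: 0% = growth equal to vehicle treated cultures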; conditions: S. cerevisiae cln2 rad14 strain, at 50.0 µM, stronger effect = higher value
Summary of the method: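 Yeast strain cln2 rad14, bearing defects in cell cycle control and DNA repair, serves as the test system; values reflect growth inhibition compared with vehicle.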

[5] = NCI Yeast Anticancer Drug Screen. Data for the bub3 strain (AID 167); conditions: S. cerevisiae bub3 mutant strain, at 50.0 µM, stronger effect = higher value
Summary of the method: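 Readout: yeast growth inhibition, expressed relative to vehicle-only wells. The test organism is a mutant strain from a panel with lesions in DNA repair or checkpoint genes.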

[6] = NCI Yeast Anticancer Drug Screen. Data for the mlh1 rad18 strain (AID 175); conditions: S. cerevisiae mlh1 rad18 strain growth inhibition; at 50.0 µM; stronger effect = higher value
Summary of the method: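 Steps: expose repair-defective yeast to compound; measure growth; express inhibition against vehicle-treated controls.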

Measured: growth inhibition

CC(C)CN(CC(C)C)[N+](=O)[O-]
inactive: [1] -6.25% | [2] 1.45% | [3] -17.8% | [4] 4.05% | [5] 6.05% | [6] -12.7%

C[C@]12CC[C@H]3[C@@H](CC=C4C=C(P(=O)(O)O)CC[C@@]43C)[C@@H]1CC[C@@H]2O
inactive: [1] -8.1% | [2] 5.2% | [3] -8.55% | [4] -56.3% | [5] -12.9% | [6] -10.1%

O=P(Nc1ccccc1)(Oc1ccccc1)N(CCCl)CCCl (centres undefined)
inactive: [1] 29.4% | [2] -10% | [3] 1.2% | [4] 24.2% | [5] 7.7% | [6] 20.6%

CN(C)C(=O)Sc1c(S(=O)(=O)F)ccc(Cl)c1Cl
inactive: [1] 22.4% | [2] 14.8% | [3] 10.3% | [4] 20.9% | [5] 6.15% | [6] 8.6%

O=P(OCCCl)(OCCCl)OCCCl
inactive: [1] -12.1% | [2] -19.4% | [3] -19.2% | [4] -54.6% | [5] 0.15% | [6] -5%

Cn1cnc([N+](=O)[O-])c1[Se]c1nc(N)nc2nc[nH]c12
inactive: [1] -24.1% | [2] -12% | [3] -26.8% | [4] 15.2% | [5] -7.65% | [6] -17.9%

C=CCC1(O)CCC2C3CCC4=CC(=O)CCC4=C3C=CC21CC (centres undefined)
inactive: [1] 26.9% | [2] -7.35% | [3] 20.4% | [4] 19.9% | [5] 21.5% | [6] 21.6%

CCOP(=O)(OCC)/C(C#N)=C/c1cccn1C
inactive: [1] -0.95% | [2] -32.7% | [3] -44% | [4] -17.2% | [5] -21.8% | [6] -7.35%

COc1ccc(N2CC=C(c3ccccc3)OP2(=O)N(CCCl)CCCl)cc1 (centres undefined)
inactive: [1] -49.8% | [2] -4.5% | [3] -3.45% | [4] 9.75% | [5] 6.4% | [6] -3.2%

Cc1cccc(OP(=O)(c2ccccc2)c2ccccc2)c1
inactive: [1] 15.7% | [2] 0.35% | [3] 22.6% | [4] -40.6% | [5] 3.55% | [6] -15.9%

CCCc1ccc(CCN)cc1
inactive: [1] -8.55% | [2] -9% | [3] -15.1% | [4] -9.45% | [5] -2.3% | [6] -23.2%

O=C(Nc1c(O)[nH]c(=S)[nH]c1=O)c1ccco1
inactive: [1] -24.1% | [2] -4.8% | [3] -10.8% | [4] -4.35% | [5] -13.2% | [6] -16%

CCCCP(CCCC)CCCC
inactive: [1] -10% | [2] 0.95% | [3] 4.15% | [4] 19.2% | [5] 51% | [6] 19.6%

O=[As](O)(O[As](=O)(O)c1ccccc1)c1ccccc1
inactive: [1] 24.4% | [2] 18.1% | [3] 17.1% | [4] 5% | [5] -0.05% | [6] 28.5%

COc1cc2c(cc1O)-c1c(OC)c(O)cc3c1C(C2)N(C)CC3 (centres undefined)
inactive: [1] -20.6% | [2] -22.4% | [3] -22.6% | [4] -16.4% | [5] -24.4% | [6] -46.9%

Cc1cc(C)c(CCl)cc1CCl
inactive: [1] 16.2% | [2] -5.75% | [3] 26.4% | [4] -7% | [5] -7.15% | [6] 27.8%

CCOC(=O)C1C2(C(C)=O)C=Nc3c(C#N)cnn3C12C(=O)OCC (centres undefined)
inactive: [1] 0.9% | [2] -3.35% | [3] 4.85% | [4] 28.4% | [5] 4.2% | [6] -7.95%

C=CCP(c1ccccc1)c1ccccc1
inactive: [1] -2% | [2] -3.75% | [3] -8.65% | [4] 8% | [5] 9.1% | [6] -13.5%

OCC(Br)CBr (centres undefined)
inactive: [1] 40.9% | [2] 0.35% | [3] -3.6% | [4] -62.6% | [5] -11.7% | [6] -4.5%

CCCCCC[n+]1noc(N)c1-c1ccc(-c2c(N)on[n+]2CCCCCC)cc1
inactive: [1] 17.6% | [2] -1.35% | [3] 26.1% | [4] 21.8% | [5] 16.2% | [6] 18.5%

Cc1ccccc1-n1c(C)nc2ccccc2c1=O
inactive: [1] -29.3% | [2] -30.7% | [3] -1.35% | [4] 11.6% | [5] 1.5% | [6] -20.7%

Cc1ccc(NC(=O)C(=O)C2C(=O)NC(=O)NC2=O)c(C)c1
inactive: [1] 13.9% | [2] 9.75% | [3] 5.75% | [4] 11.2% | [5] 15.9% | [6] 17.6%

NNN1CCN(N)CC1
inactive: [1] 11.1% | [2] -12.2% | [3] 6.35% | [4] -8.35% | [5] 17.1% | [6] 4.35%

CN1C(=O)C2(c3ccccc31)C1CC3C(CO1)C1C2C3(CO)CN1C#N (centres undefined)
inactive: [1] 34.1% | [2] 12.9% | [3] -39.2% | [4] 1.1% | [5] -22.1% | [6] -6.8%

CC(C(=O)c1ccccc1)N(C)Cc1ccccc1 (centres undefined)
inactive: [1] -27.4% | [2] -2.05% | [3] 6.75% | [4] -36.7% | [5] 42.5% | [6] 17.1%

C[N+]1(C)C2CCC1CC(O)C2 (centres undefined)
inactive: [1] 5.45% | [2] -9.85% | [3] 3.55% | [4] 23.1% | [5] -6.35% | [6] 3.6%

CC(C)CCCC(C)C1CCC2C3CC=C4CC([Se][As](C)C)CCC4(C)C3CCC12C (centres undefined)
inactive: [1] 11.1% | [2] -0.1% | [3] 8.55% | [4] 14.7% | [5] 0.6% | [6] -7.4%

CCOc1ccc(/C=C/c2cc(OC)c(OC)c(OC)c2)cc1
inactive: [1] -27.9% | [2] -21.7% | [3] -23.8% | [4] -10.3% | [5] -8.6% | [6] -34.2%

CCCCCCCBr
inactive: [1] -21.5% | [2] 9% | [3] 3.1% | [4] 0.6% | [5] -5.45% | [6] 15.3%

CC1(C[N+](C)(C)C)COC(C)(C)O1 (centres undefined)
inactive: [1] -3.95% | [2] 11.6% | [3] 5.25% | [4] -2.85% | [5] 5.3% | [6] 3.95%

O=S(=O)(F)c1ccccc1
inactive: [1] 35.8% | [2] -0.6% | [3] -11.4% | [4] -59.8% | [5] 2.1% | [6] 6.85%

CN1C2CCC1CC(OC(=O)c1cccc(O)c1)C2 (centres undefined)
inactive: [1] 30.9% | [2] 0.55% | [3] 0.9% | [4] 4.95% | [5] 15.9% | [6] 16.4%

CN1C(=O)C(=CN(C)c2ccccc2)C(=O)N(C)C1=O
inactive: [1] 13.2% | [2] 8.4% | [3] 23.7% | [4] 13.5% | [5] 4.4% | [6] -8.85%

O=c1ccc(=O)[nH][nH]1.[Zn+2]
inactive: [1] -18.2% | [2] 5.1% | [3] -4.8% | [4] -7.2% | [5] -4% | [6] -22.1%

O=C(c1ccccc1)N1CC1
inactive: [1] 6.1% | [2] 33.9% | [3] -22.1% | [4] 35.5% | [5] -3.8% | [6] 0.35%

COc1ccc(-n2c(C)nc3ccccc3c2=O)cc1CN(CCCl)CCCl
inactive: [1] 4.45% | [2] -3.55% | [3] -8.15% | [4] -22.1% | [5] 2.6% | [6] 2.3%

Cn1c(O)c(C=N)c(=O)[nH]c1=O
inactive: [1] -4% | [2] 3.35% | [3] -1.65% | [4] -15.7% | [5] -8% | [6] -8.3%

CCCC[C@H]1C(=O)O[C@H](C)[C@H](NC(=O)c2cccc(NC=O)c2O)C(=O)O[C@@H](C)[C@@H]1OC(=O)CC(C)C
inactive: [1] 18.4% | [2] 12.5% | [3] 30.9% | [4] 16.4% | [5] 13.6% | [6] 44.2%

CN(C)C(=O)Sc1cc(Cl)c(S(=O)(=O)F)cc1Cl
inactive: [1] 9.45% | [2] 6.8% | [3] 10.7% | [4] 8.9% | [5] 3.35% | [6] 14.9%
